Assay outcomes (PubChem)
Pf Dd2 inh: blocks growth of Plasmodium falciparum Dd2 parasites. P. falciparum Dd2 growth, SYBR Green, 72 h; stronger effect = lower value. activity change, % at 10 µM. actives 2.3% (n = 94,000). AID 1159554; in the data active = activity change below about -80%; inconclusive = no clear call, values can overlap the other calls
T cruzi growth-1: T. cruzi proliferation inhibition; T. cruzi beta-gal in NIH3T3, GalScreen luminescence, 90 h; inhibition, % at 8.34 µM; actives 5.9% (n = 77,000); AID 624255;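 active = mean inhibition above about 93%, with at least 55% of replicates each passing it, limit read from the data, passing the limit was not always enough; inconclusive = only one of those two conditions holds; inactive = neither condition holds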
C diff HTS: C. difficile growth inhibition. growth activity, negative = inhibition, % at 16 µg/mL (by protocol). actives 0.25% (n = 86,000). AID 1259249. Clostridium difficile clinical isolate growth, OD600, 24 h; stronger effect = lower value;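 active = mean growth activity at or below -80% and every replicate also at or below -80%; inconclusive = mean at or below -80% but some replicate above -80%; inactive = mean growth activity above -80%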;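 note: 0% = DMSO wells and -100% = levofloxacin 16 µg/mL wells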
T cruzi growth-2: Trypanosoma cruzi proliferation inhibition | T. cruzi beta-gal in NIH3T3, GalScreen luminescence, 90 h | AID 651739 | shares compounds with T cruzi growth-1 | actives 72% (n = 5,600) | inhibition, % at 8.35 µM;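 active = mean replicate inhibition above about 95% and at least 55% of replicates individually reaching it, limit read from the data; inconclusive = only one of the two criteria is met; inactive = neither criterion is met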
T cruzi growth-3: Trypanosoma cruzi proliferation inhibition | inhibition, % at 2.09 µM | shares compounds with T cruzi growth-1 | actives 21% (n = 5,600) | AID 651740 | T. cruzi beta-gal in NIH3T3, GalScreen luminescence, 90 h;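 active = mean inhibition above about 95%, with at least 55% of replicates also reaching it, limit read from the data; inconclusive = meets just one of the two conditions; inactive = meets neither condition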;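 note: plate controls were neutral control median for no effect and positive control median for full effect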
3T3 cytotox: cytotoxicity in mouse NIH/3T3 fibroblasts; shares compounds with T cruzi growth-1; NIH/3T3 viability, CellTiter-Glo ATP luminescence, 90 h; cytotoxicity (signal decrease), % at 8.35 µM; actives 14% (n = 5,600); AID 651742;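 active = mean signal decrease across replicates above about 35% based on untreated-well scatter, with enough replicates individually passing, limit read from the data; inconclusive = no rule stated though some were filed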;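 note: 0% = median of neutral control wells and 100% = median of positive control wells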
NIH3T3 tox 2: NIH/3T3 (mouse) viability loss | inhibition, % at 24.9 µM | actives 56% (n = 5,600) | shares compounds with T cruzi growth-1 | NIH/3T3 viability, CellTiter-Glo ATP luminescence, 90 h | AID 651744;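 active = mean loss of cell viability signal at or above a set limit, and enough replicates individually reaching it; inconclusive = meets only the mean limit or only the replicate share; inactive = meets neither condition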;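 note: 0% = median of neutral control wells and 100% = median of positive control wells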
* = called active by the depositor; u = inconclusive; x = no result given. This is a sample that favours compounds with a hit; in the whole collection about 6.7% have one here.

SMILES | Pf Dd2 inh | T cruzi growth-1 | C diff HTS | T cruzi growth-2 | T cruzi growth-3 | 3T3 cytotox | NIH3T3 tox 2
N#C[C@@H]1[C@H](c2ccc(C3=CCCCC3)cc2)[C@H](CO)N1S(=O)(=O)c1cccc(F)c1 | 11.0 | 102.7* | 7.3 | 102.2* | 43.4 | 14.2 | 79.2*
OC[C@@H]1[C@H](c2ccc(C3=CCCC3)cc2)[C@H]2CN(Cc3cccnc3)CCCCN12 | -22.8 | 98.6 | -0.3 | x | x | x | x
O=C(c1cccnc1)N1CC(=O)N2[C@H](C1)[C@@H](c1ccc(C#CCC3CCCC3)cc1)[C@@H]2CO | -18.2 | x | -30.8 | x | x | x | x
COc1cccc(C#Cc2ccc([C@H]3[C@H]4CN(C(C)=O)CC(=O)N4[C@H]3CO)cc2)c1 | 12.1 | x | -2.7 | x | x | x | x
N#C[C@H]1[C@H](c2ccc(C#Cc3ccccc3F)cc2)[C@@H](CO)N1C(=O)C1CCC1 | -48.0 | 99.2* | 2.6 | 102.7* | 100.9* | -5.5 | 5.5
O=C(C[C@@H]1CC[C@@H]2[C@H](COC[C@H](O)CN2S(=O)(=O)c2cccc(Cl)c2)O1)N1CCCCC1 | -25.5 | 10.0 | 10.0 | x | x | x | x
C[C@H](CO)N1C[C@H](C)[C@@H](CN(C)C(=O)Nc2ccc3c(c2)OCO3)Oc2ccc(NC(=O)CCCCCC(=O)Nc3ccccc3N)cc2C1=O | 15.1 | x | 2.4 | x | x | x | x
C[C@@H]1CN([C@H](C)CO)S(=O)(=O)c2ccc(-c3ccncc3)cc2O[C@@H]1CN(C)Cc1ccc(Oc2ccccc2)cc1 | -86.9* | 116.0* | -0.8 | 98.7* | 107.2* | 83.7* | 89.0*
COc1ccc2c3c([nH]c2c1)[C@@H](CO)N(C(=O)c1cccc(F)c1)CC31CN(C(=O)CC2CC2)C1 | -27.5 | x | -3.8 | x | x | x | x
CC(C)CC#Cc1ccc2c(c1)O[C@H](CN(C)CC1CC1)[C@H](C)CN([C@@H](C)CO)S2(=O)=O | -47.5 | u | 13.1 | 100.1* | 89.6 | 39.9* | 106.8*
COc1ccccc1C#Cc1ccc([C@H]2[C@H](C#N)N(C(=O)C3CCCCC3)[C@H]2CO)cc1 | -56.6 | x | 43.3 | x | x | x | x
Cn1cnc(S(=O)(=O)N2CCCCN3[C@H](CO)[C@@H](c4ccc(-c5ccccc5F)cc4)[C@@H]3C2)c1 | 41.7 | 49.4 | -12.5 | x | x | x | x
COc1ccc(S(=O)(=O)N(C)C[C@@H]2OCCCC[C@@H](C)Oc3ccc(NS(=O)(=O)c4ccccc4)cc3C(=O)N([C@@H](C)CO)C[C@@H]2C)cc1 | x | 59.5 | 10.5 | x | x | x | x
C[C@@H]1CCCCO[C@@H](CN(C)C(=O)Nc2ccccc2)[C@H](C)CN([C@@H](C)CO)C(=O)c2cc(NC(=O)Nc3ccc4c(c3)OCO4)ccc2O1 | 13.2 | 33.0 | 4.7 | x | x | x | x
O=C(Cc1ccccc1)N1CC[C@@H]2[C@H]1c1cc(C#Cc3ccccc3)ccc1N[C@@H]2CO | -40.0 | 105.0* | -1.4 | 88.9 | 61.3 | -0.7 | 106.4*
C[C@@H]1CCCCO[C@H](CN(C)CC2CC2)[C@@H](C)CN([C@@H](C)CO)C(=O)c2cc(NS(=O)(=O)c3cccs3)ccc2O1 | -44.7 | 32.5 | -1.5 | x | x | x | x
CO[C@@H]1CN(C)C(=O)c2ccc(NC(=O)Nc3cccc(F)c3)cc2OC[C@H](C)NC[C@H]1C | -82.4* | 102.1* | x | 5.9 | 10.5 | -1.3 | -15.8
O=C(C[C@@H]1CC[C@H]2[C@@H](COC[C@@H](O)CN2Cc2ccc(Oc3ccccc3)cc2)O1)N1CCOCC1 | 0.6 | -10.2 | x | x | x | x | x
COc1ccc(NC(=O)N2CCCCN3[C@@H](CO)[C@@H](c4ccc(-c5ccccc5C)cc4)[C@@H]3C2)cc1 | -18.5 | 107.9* | 45.4 | 82.7 | 82.3 | 110.7* | 101.8*
OC[C@@H]1[C@@H](c2ccc(-c3ccccc3)cc2)[C@H]2CN(Cc3cncnc3)CCCCN12 | -14.6 | 25.9 | 1.5 | x | x | x | x
Cc1cccc(-c2ccc([C@@H]3[C@@H](CO)N4CCCCN(S(=O)(=O)c5cccc(C)c5)C[C@@H]34)cc2)c1 | -40.7 | 88.5 | -8.8 | x | x | x | x
Cc1ccc(-c2cnc3c(c2)C(=O)N([C@H](C)CO)C[C@@H](C)[C@H](CN(C)CC2CCCCC2)O3)cc1 | -64.5 | 34.5 | 0.0 | x | x | x | x
COc1ccc2c3c([nH]c2c1)[C@H](CO)N(Cc1ccc(Cl)cc1)CC31CN(Cc2ccccc2)C1 | -45.0 | x | 28.7 | x | x | x | x
COCC(=O)Nc1ccc2c(c1)OC[C@@H](C)N(CC1CC1)C[C@H](C)[C@@H](OC)CN(C)C2=O | -6.3 | -22.1 | x | x | x | x | x
C[C@@H]1CN([C@H](C)CO)C(=O)c2cc(C#Cc3cccc(F)c3)cnc2O[C@H]1CN(C)C(=O)C1CCC1 | -48.6 | 22.1 | 5.9 | x | x | x | x
SMILES | Pf Dd2 inh | T cruzi growth-1 | C diff HTS | T cruzi growth-2 | T cruzi growth-3 | 3T3 cytotox | NIH3T3 tox 2
CCNC(=O)c1cc2c(c(-c3cccc(-c4cccc(F)c4)c3)n1)[C@H](CCO)N([S@@](=O)C(C)(C)C)C2 | -45.0 | 71.1 | x | x | x | x | x
COc1ccccc1CNC(=O)C[C@@H]1C[C@@H]2c3cc(NC(=O)CC4CC4)ccc3O[C@@H]2[C@@H](CO)O1 | -21.6 | 15.6 | -0.5 | x | x | x | x
C[C@@H]1CN([C@@H](C)CO)C(=O)c2cc(NC(=O)Nc3ccc4c(c3)OCO4)ccc2O[C@@H](C)CCCCO[C@H]1CN(C)Cc1ccc(Cl)c(Cl)c1 | -59.1 | 69.1 | 4.8 | x | x | x | x
COc1ccc(C#Cc2ccc3c(c2)[C@@H]2[C@@H](CCN2C(=O)C2CCCCC2)[C@@H](CO)N3)cc1 | -24.8 | 100.7* | 4.6 | 101.0* | 86.3 | 26.6 | 95.0*
CCNC(=O)[C@H]1[C@H](CO)[C@H]2Cn3c(ccc(C4=CCCC4)c3=O)[C@@H]1N2Cc1ccncc1 | 9.6 | 82.9 | 1.2 | x | x | x | x
C[C@@H]1CCCCO[C@@H](CN(C)Cc2ccc(C(F)(F)F)cc2)[C@H](C)CN([C@@H](C)CO)C(=O)c2cc(NS(C)(=O)=O)ccc2O1 | -44.9 | 14.7 | 0.4 | x | x | x | x
C[C@H]1CCCCO[C@H](CN(C)C(=O)Nc2ccc(C(F)(F)F)cc2)[C@@H](C)CN([C@@H](C)CO)C(=O)c2cc(NC(=O)Cc3ccccc3)ccc2O1 | -89.1* | u | 0.6 | 101.1* | 113.1* | 29.8 | 16.6
O=C(CC1CC1)Nc1ccc2c(c1)[C@H]1C[C@@H](CC(=O)N3CCOCC3)O[C@H](CO)[C@H]1O2 | 13.6 | -54.9 | 5.5 | x | x | x | x
C[C@@H]1CN([C@H](C)CO)C(=O)c2cccc(NC(=O)Nc3ccc(C(F)(F)F)cc3)c2O[C@@H]1CN(C)S(=O)(=O)c1cccs1 | -19.3 | 92.9* | 6.4 | 99.3* | 46.0 | 20.0 | 105.4*
CCNC(=O)C[C@H]1CC[C@H](NC(=O)C2CCC2)[C@@H](CO)O1 | x | x | -1.7 | x | x | x | x
OC[C@@H]1[C@@H](c2ccc(-c3ccc(F)cc3)cc2)[C@H]2CN(Cc3ccncc3)CCCCN12 | -48.3 | 76.8 | -0.4 | x | x | x | x
Cc1ccccc1S(=O)(=O)N1CC[C@@H]2[C@H]1c1cc(-c3cccc(F)c3)ccc1N(C)[C@H]2CO | 7.1 | 46.0 | 25.1 | x | x | x | x
